The structures appear in SMILES notation. Where “and” joins values, the source holds several entries; their conditions need not be identical. Identical values can stand only once. Results filed as inconclusive are left out. Some structures have more than one record in an assay (separate samples or runs), and their calls can disagree. Calls of active or inactive are those of the source. How the source made its calls: active means hit-call score of the fitted dose curve at least 0.9, where 1 is the maximum; inconclusive means response in the unintended direction; inactive means score below 0.9.

One may read the AC50 as the midpoint of the concentration-response curve, whichever way the signal moves.

Cellular tumor antigen p53 (Homo sapiens), sequence (P04637 whole entry, looked up, the tested form may be a part): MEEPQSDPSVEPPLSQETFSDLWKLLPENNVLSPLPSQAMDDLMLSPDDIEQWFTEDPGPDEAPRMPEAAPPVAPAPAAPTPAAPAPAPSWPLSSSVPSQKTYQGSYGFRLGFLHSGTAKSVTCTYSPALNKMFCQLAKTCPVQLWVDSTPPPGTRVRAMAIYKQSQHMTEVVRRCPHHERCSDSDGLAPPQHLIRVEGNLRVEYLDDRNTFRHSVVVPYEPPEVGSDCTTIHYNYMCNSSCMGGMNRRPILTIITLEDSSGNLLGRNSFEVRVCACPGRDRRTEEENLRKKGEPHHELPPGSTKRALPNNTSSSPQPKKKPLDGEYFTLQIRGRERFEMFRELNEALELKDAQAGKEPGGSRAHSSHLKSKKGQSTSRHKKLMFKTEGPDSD

The assay concerns the target Cellular tumor antigen p53 (Homo sapiens) (UniProt P04637). Description: TOX21_p53_BLA_p5_ratio: Tox21 HCT-116 p53 Agonism Beta-lactamase Assay, Ratio, Phase 5 (AID 2283599). An excerpt: TOX21_p53_BLA_p5 is a cell-based, single-readout assay that uses HCT116, a human intestinal cell line, […] in a 1536-well plate.TOX21_p53_BLA_p5_ratio is an assay readout measuring reporter gene via receptor activity and designed using inducible reporter (beta lactamase induction) detected with GAL4 b-lactamase reporter gene. The signal is derived from the ratio of cleaved (ch2) to uncleaved (ch1) reporter gene substrate used as the measure of target activity.Data from the assay component TOX21_p53_BLA_p5_ratio was analyzed into 1 assay endpoint. This assay endpoint, TOX21_p53_BLA_p5_ratio, was analyzed in the positive analysis fitting direction relative to DMSO as the negative control and baseline of activity. Using a type of inducible reporter, gain-of-signal activity can be used to understand changes in the reporter gene as they relate to the gene TP53. Furthermore, this assay endpoint can be referred to as a primary readout, because this assay has produced multiple assay endpoints and this ratio serves a reporter gene function to understand target activity. To generalize the intended target to other relatable targets, this assay endpoint is annotated to the DNA binding intended target family, where the subfamily is tumor suppressor.
Thawing Method: Place 14 mL of pre-warmed thaw medium into a 15 mL of conical tub. Remove the vial of cells to be thawed from liquid nitrogen and thaw rapidly by placing at 37C in a water bath with gentle agitation for 1-2 minutes. Decontaminate the vial by wiping with 70% ethanol before opening in a biological safety cabinet. Transfer the vial contents drop-wise into 14 mL of thaw medium in a sterile 15-mL conical tub. Centrifuge cells at 900 rpm for 4 minutes and resuspend in thaw medium. Transfer contents to the T75 tissue culture flask containing Thaw Medium and place flask in a humidified 37C/5% CO2 incubator. Switch to growth medium at first passage.Propagation Method: Aspirate medium, rinse once in DPBS, add 0.25% Trypsin/EDTA and swirl to coat the cell evenly. Add an equal volume of Growth Medium to inactivate Trypsin after 2-3 minutes incubation at 37C. Centrifuge cells at 900 rpm for 4 minutes and resuspend in growth medium. Cell should be passage or fed at least twice a week.Assay Protocol: Harvest cells from culture in growth medium and resuspend in assay medium. 2.2 Dispense 4000 cells/5 uL/well into 1536-well black/clear bottom plates using a Multidrop dispenser. After the cells were incubated at 37C for 5 hours, 23 nL of compounds dissolved in DMSO were transferred to the assay plate by a PinTool resulting in a 217-fold dilution. Incubate the plates for 16 hours at 37C, 5% CO2. Add 1 uL of 6X LiveBLAzer FRET B/G (CCF4-AM) Substrate Mixture to each well using a BioRAPTR dispenser and incubate the plates at room temperature for 2 hours. Measure fluorescence intensity at 460 and 530 nm emission and 405 nm excitation by an Envision detector. Data is expressed as the ratio of 460nm/530nm emissions. Add 4 uL of Cell-titer Glo to each well using BioRAPTR and incubate the plates at room temperature for 2 hours. Measure fluorescence intensity by a VewLux plate reader.
As to `NS(=O)(=O)C(F)(F)C(F)(F)C(F)(F)C(F)(F)C(F)(F)C(F)(F)C(F)(F)C(F)(F)F`, the AC50 was 82.3 µM (active).
Consider `CC(C)C(=O)OCC(C)(C)C(OC(=O)C(C)C)C(C)C` (stereo not given), for which the result was inactive.
Still for that read-out and setting: with `OCC(O)CO` the entry was “inactive”.
Regarding `Oc1ccc(C(c2ccc(O)cc2)(C(F)(F)F)C(F)(F)F)cc1`, the AC50 was 72.8 µM (active) and the result was inactive.
On to `CCCCCCCCCc1ccc(O)cc1`, for which the result was inactive.
`O=C(O)C(F)(F)C(F)(F)C(F)(F)C(F)(F)C(F)(F)C(F)(F)C(F)(F)C(F)(F)F`: the concentration at half-maximal activity (AC50) was 82.9 µM (active).
For the molecule `CC(C)(O)C(=O)Nc1ccc([N+](=O)[O-])c(C(F)(F)F)c1`, the result was inactive.
With `Cc1cc(-c2ccc(N)c(C)c2)ccc1N`, the outcome was inactive.
As to `Clc1ccc(C(Cl)(Cl)Cl)cc1`, the outcome was inactive.
With `CC(C)(c1ccccc1)c1ccc(O)cc1`, the result was inactive and the concentration at half-maximal activity (AC50) was 73.1 µM (active).
Take `CCCN(CCC)N=O`: the outcome was inactive.
Still for that read-out and setting: with `O=C(O)C(F)(F)C(F)(F)C(F)(F)C(F)(F)C(F)(F)C(F)(F)C(F)(F)C(F)(F)C(F)(F)F` the entry was “inactive”.
Take `C[C@]12CCC(=O)C=C1CC[C@@H]1[C@@H]2CC[C@@]2(C)[C@H]1CC[C@]2(C)O`: the outcome was inactive and the concentration at half-maximal activity (AC50) was 47.1 µM (active).
With `Cc1ccccc1[N+](=O)[O-]`, the outcome was inactive.
`N#Cc1ccc(N(CC(N)=O)CC(F)(F)F)cc1C(F)(F)F`: the result was inactive.
Turning to `CCCCCCCCCC[N+](C)(C)CCCCCCCCCC`, the AC50 was 72.9 µM (active) and 39.8 µM (active).
As to `CCOCCOC(C)=O`, the result was inactive.
Turning to `Clc1ccc(Cl)cc1`, the result was inactive.
As for `CN(C)CCO`, the result was inactive.
With `Cc1ccc(O)c(C)c1`, the result was inactive.
Still for that read-out and setting: with `O=NN(c1ccccc1)c1ccccc1` the entry was “inactive”.
Still for that read-out and setting: in the case of `c1cc2ccc3cccc4ccc(c1)c2c34` it was “inactive”; in that of `O=S(=O)(O)C(F)(F)C(F)(F)C(F)(F)C(F)(F)F`, “inactive”.
In the case of `Oc1c(Cl)c(Cl)c(Cl)c(Cl)c1Cl`, the half-maximal activity concentration (AC50) was 8.02 µM (active) and the result was inactive.
As for `C[C@]12CCC(=O)C=C1CC[C@@H]1[C@@H]2CC[C@]2(C)C(=O)CC[C@@H]12`, the outcome was inactive.
On the same count and under the same terms, with `Nc1ccc(-c2ccc(N)cc2)cc1` the entry was “inactive”.
Regarding `Clc1ccc(C(c2ccccc2Cl)C(Cl)(Cl)Cl)cc1` (stereo not given), the half-maximal activity concentration (AC50) was 72.8 µM (active) and the result was inactive.
On to `Cc1cccc([N+](=O)[O-])c1`, for which the outcome was inactive.
Turning to `Cc1ccccc1O`, the outcome was inactive.
For `CO/C=C(/C(=O)OC)c1ccccc1COc1cccc(C(F)(F)F)n1`, the concentration at half-maximal activity (AC50) was 4.18 µM (active).
In the case of `Oc1ccc(Cl)cc1Cl`, the result was inactive.
Consider `CCC(C)c1cc([N+](=O)[O-])cc([N+](=O)[O-])c1O` (stereo not given), for which the AC50 is 3.4 µM (active).
Regarding `ClC(Cl)=C(c1ccc(Cl)cc1)c1ccc(Cl)cc1`, the result was inactive.
Regarding `C=CC(=O)NCNC(=O)C=C`, the outcome was inactive.
The same measure, in the same setting: with `COc1ccc(O)c(C(C)(C)C)c1` the entry was “inactive”.

The record behind these values is PubChem BioAssay (EPA / NIEHS).
